# From PubChem BioAssay (EPA / NIEHS)
# Records with an inconclusive call do not appear. Calls of active or inactive are those of the source. The calls were made as follows, unless noted: active = hit-call score of the fitted dose curve at least 0.9, where 1 is the maximum; inactive = score below 0.9.
# Columns and labels:
# TTR (gene 7276) = assay: CCTE_GLTED_hTTR_0.125uM: CCTE's human Transthyretin (hTTR) Inhibition Assay, with 0.125uM TTR, Great Lakes Toxicology and Ecology Division (GLTED) Lab (AID 2284431);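 also: hits lower the fluorescence signal relative to DMSO baseline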
# Outline: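 Cell-free displacement of the fluorescent probe ANSA from human TTR (0.125uM) after 2 h incubation with test chemical. Fluorescence read at 380 nm excitation/475 nm emission; loss of signal fitted relative to DMSO baseline.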
# [1] = system: SRY-box transcription factor 17 (SOX17) Protein Expression, Deisenroth Lab, SOX17 (gene 64321); assay: CCTE_Deisenroth_DEVTOX-GLR_Pluri_SOX17: CCTE's DevTox GLR-Pluri Assay Evaluation of SRY-box transcription factor 17 (SOX17) Protein Expression, Deisenroth Lab (AID 2284427; active = hit-call score of the fitted dose curve at least 0.9, where 1 is the maximum)
# Protocol: CCTE_Deisenroth_DEVTOX-GLR_Pluri assay is a cell-based, multiplex-readout assay that uses RUES2-GLR, a human pluripotent cell line, with measurements taken at 48 hours after chemical dosing in a 384-well microplateCCTE_Deisenroth_DEVTOX-GLR_Pluri_SOX17 is 1 of 4 assay components calculated from the CCTE_Deisenroth_DEVTOX-GLR_Pluri assay and it measures an the percentage of cells in an endoderm state. Using a type of inducible fluorescent protein reporter, gain-of-signal activity can be used to understand changes in gene expression with fluorescent microscopy. The percentage of SOX17+ cells are determined by calculating the number of SOX17+ cells divided by the cell count. To generalize the intended target to other relatable targets, this assay component is annotated to the transcription factor intended target family, where the subfamily is SRY-related HMG-box.Data from the assay component CCTE_Deisenroth_DEVTOX-GLR_Pluri_SOX17 was analyzed as 1 assay endpoint. The endpoint is the percent SOX17+ cell population minus the 0.2% DMSO control in the CCTE_Deisenroth_DEVTOX-GLR_Pluri assay. This assay endpoint can be referred to as a secondary readout since this assay has produced multiple assay endpoints where this one serves as a measure of endoderm differentiation.
# All assay protocols are aligned to the DevTox GLR-Endo assay workflow. […]
# [2] = system: SRY-box transcription factor 2 (SOX2) Protein Expression, Deisenroth Lab, SOX2 (gene 6657); assay: CCTE_Deisenroth_DEVTOX-GLR_Pluri_SOX2: CCTE's DevTox GLR-Pluri Assay Evaluation of SRY-box transcription factor 2 (SOX2) Protein Expression, Deisenroth Lab (AID 2284428)
# Outline: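 Human pluripotent RUES2-GLR cells were seeded 24 h, then differentiated 48 h in defined media with two chemical doses at 24-h intervals (10-point, 1 nM–200 uM). Nuclear-stained cells were imaged; SOX2+ cells/cell count gave percent change versus 0.2% DMSO control.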
# [3] = system: Brachyury (BRA) Protein Expression, Deisenroth Lab, TBXT (gene 6862); assay: CCTE_Deisenroth_DEVTOX-GLR_Pluri_BRA: CCTE's DevTox GLR-Pluri Assay Evaluation of Brachyury (BRA) Protein Expression, Deisenroth Lab (AID 2284429; active = hit-call score of the fitted dose curve at least 0.9, where 1 is the maximum)
# Outline: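 RUES2-GLR human pluripotent cells differentiated 48 hours with two chemical exposures 24 hours apart, 10-point series 1 nM–200 uM. Fixed, nuclear-stained, imaged; endpoint is percent BRA+ cells minus 0.2% DMSO control.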
# [4] = CCTE_Deisenroth_DEVTOX-GLR_Pluri_CellCount: Viability Assessment in CCTE's DevTox GLR-Pluri Assay Evaluation of Total Cell Counts, Deisenroth Lab (AID 2284430)
# Outline: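 RUES2-GLR human pluripotent cells, seeded 24 h, then differentiated 48 h with two chemical exposures 24 h apart; 10-point series 1 nM - 200 uM. Fixed, nuclear-stained, imaged (5 fields/well); nuclei count as % change vs 0.2% DMSO.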
smiles,measurement,setting,value
CCCCCCCCCOS(=O)(=O)O,AC50,TTR (gene 7276),8.43 µM (active)
CCCCCCOc1ccc(O)cc1,AC50,TTR (gene 7276),3.47 µM (active)
O=c1cc(-c2ccc(O)cc2)oc2cc(O)cc(O)c12,AC50,TTR (gene 7276),0.035 µM (active)
CCCCCCCCCCCCOCCOS(=O)(=O)O,AC50,TTR (gene 7276),6.09 µM (active)
O=S(=O)(O)c1cc(S(=O)(=O)O)c2c(N=Nc3ccccc3)c(O)ccc2c1,AC50,TTR (gene 7276),12 µM (active)
O=C(O)c1ccccc1O,outcome,[1],inactive
same,outcome,[2],inactive
same,outcome,[3],inactive
same,outcome,[4],inactive
C#C[C@]1(O)CC[C@H]2[C@@H]3CCc4cc(O)ccc4[C@H]3CC[C@@]21C,AC50,TTR (gene 7276),2.73 µM (active)
CCCCCCCCOS(=O)(=O)O,AC50,TTR (gene 7276),10.6 µM (active)
CCCCCCCCOC(=O)c1ccc(O)cc1,AC50,TTR (gene 7276),2.77 µM (active)
CC(C)Cc1ccc(C(C)C(=O)O)cc1 (stereo unspecified),outcome,[1],inactive
same,outcome,[2],inactive
same,outcome,[3],inactive
same,outcome,[4],inactive
